Test results: the supplement of paper PMC7595190
Values without a mark were called inactive.

How the values were obtained:
Test in all cases: CellTox Green cytotoxicity fluorescence relative to DMSO vehicle (fold of vehicle RFU); higher = more cell death (loss of membrane integrity), active = 2 or more
[1] = test system: CMK
How it was run: (§1)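 Values are cytotoxicity, read as fluorescence from loss of membrane integrity and expressed as fold of the DMSO vehicle. MV4-11, CMK and Kasumi-1 cells at 4.0 × 10^4 per well received CellTox Green reagent at seeding and single Selleckchem apoptosis library compounds at final 0.01, 0.1 and 1 µM (vehicle 0.1% DMSO). Plates were incubated at 37 °C, 5% CO2 and read at 24, 48 and 72 h.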

[2] = test system: Kasumi-1
How it was run: as §1

[3] = test system: MV4-11
How it was run: as §1

CC(=NNC(=S)N1CCC1)c1ccccn1
CellTox Green cytotoxicity fluorescence ([1]; 0.01 µM, 24 h): 0.934
CellTox Green cytotoxicity fluorescence ([1]; 0.01 µM, 48 h): 0.962
CellTox Green cytotoxicity fluorescence ([1]; 0.01 µM, 72 h): 1.02
CellTox Green cytotoxicity fluorescence ([1]; 0.1 µM, 24 h): 0.922
CellTox Green cytotoxicity fluorescence ([1]; 0.1 µM, 48 h): 1.29
CellTox Green cytotoxicity fluorescence ([1]; 0.1 µM, 72 h): 1.42
CellTox Green cytotoxicity fluorescence ([1]; 1 µM, 24 h): 1.04
CellTox Green cytotoxicity fluorescence ([1]; 1 µM, 48 h): 1.42
CellTox Green cytotoxicity fluorescence ([1]; 1 µM, 72 h): 1.4
CellTox Green cytotoxicity fluorescence ([2]; 0.01 µM, 24 h): 1.01
CellTox Green cytotoxicity fluorescence ([2]; 0.01 µM, 48 h): 1.03
CellTox Green cytotoxicity fluorescence ([2]; 0.01 µM, 72 h): 1.19
CellTox Green cytotoxicity fluorescence ([2]; 0.1 µM, 24 h): 0.971
CellTox Green cytotoxicity fluorescence ([2]; 0.1 µM, 48 h): 1.18
CellTox Green cytotoxicity fluorescence ([2]; 0.1 µM, 72 h): 1.6
CellTox Green cytotoxicity fluorescence ([2]; 1 µM, 24 h): 1.02
CellTox Green cytotoxicity fluorescence ([2]; 1 µM, 48 h): 1.25
CellTox Green cytotoxicity fluorescence ([2]; 1 µM, 72 h): 1.49
CellTox Green cytotoxicity fluorescence ([3]; 0.01 µM, 24 h): 0.984
CellTox Green cytotoxicity fluorescence ([3]; 0.01 µM, 48 h): 1.31
CellTox Green cytotoxicity fluorescence ([3]; 0.01 µM, 72 h): 2.11 (active)
CellTox Green cytotoxicity fluorescence ([3]; 0.1 µM, 24 h): 0.983
CellTox Green cytotoxicity fluorescence ([3]; 0.1 µM, 48 h): 1.53
CellTox Green cytotoxicity fluorescence ([3]; 0.1 µM, 72 h): 2.27 (active)
CellTox Green cytotoxicity fluorescence ([3]; 1 µM, 24 h): 1.02
CellTox Green cytotoxicity fluorescence ([3]; 1 µM, 48 h): 1.38
CellTox Green cytotoxicity fluorescence ([3]; 1 µM, 72 h): 1.68

NS(=O)(=O)C#Cc1ccccc1 [Pifithrin-m]
CellTox Green cytotoxicity fluorescence ([1]; 0.01 µM, 24 h): 0.969
CellTox Green cytotoxicity fluorescence ([1]; 0.01 µM, 48 h): 0.96
CellTox Green cytotoxicity fluorescence ([1]; 0.01 µM, 72 h): 0.939
CellTox Green cytotoxicity fluorescence ([1]; 0.1 µM, 24 h): 1.01
CellTox Green cytotoxicity fluorescence ([1]; 0.1 µM, 48 h): 1
CellTox Green cytotoxicity fluorescence ([1]; 0.1 µM, 72 h): 0.998
CellTox Green cytotoxicity fluorescence ([1]; 1 µM, 24 h): 1
CellTox Green cytotoxicity fluorescence ([1]; 1 µM, 48 h): 1.04
CellTox Green cytotoxicity fluorescence ([1]; 1 µM, 72 h): 0.96
CellTox Green cytotoxicity fluorescence ([2]; 0.01 µM, 24 h): 0.994
CellTox Green cytotoxicity fluorescence ([2]; 0.01 µM, 48 h): 0.986
CellTox Green cytotoxicity fluorescence ([2]; 0.01 µM, 72 h): 0.979
CellTox Green cytotoxicity fluorescence ([2]; 0.1 µM, 24 h): 1
CellTox Green cytotoxicity fluorescence ([2]; 0.1 µM, 48 h): 0.98
CellTox Green cytotoxicity fluorescence ([2]; 0.1 µM, 72 h): 0.98
CellTox Green cytotoxicity fluorescence ([2]; 1 µM, 24 h): 0.987
CellTox Green cytotoxicity fluorescence ([2]; 1 µM, 48 h): 0.985
CellTox Green cytotoxicity fluorescence ([2]; 1 µM, 72 h): 0.983
CellTox Green cytotoxicity fluorescence ([3]; 0.01 µM, 24 h): 0.989
CellTox Green cytotoxicity fluorescence ([3]; 0.01 µM, 48 h): 1
CellTox Green cytotoxicity fluorescence ([3]; 0.01 µM, 72 h): 1
CellTox Green cytotoxicity fluorescence ([3]; 0.1 µM, 24 h): 0.994
CellTox Green cytotoxicity fluorescence ([3]; 0.1 µM, 48 h): 0.987
CellTox Green cytotoxicity fluorescence ([3]; 0.1 µM, 72 h): 0.979
CellTox Green cytotoxicity fluorescence ([3]; 1 µM, 24 h): 1.02
CellTox Green cytotoxicity fluorescence ([3]; 1 µM, 48 h): 1.02
CellTox Green cytotoxicity fluorescence ([3]; 1 µM, 72 h): 1.03

CN[C@@H](C)C(=O)N[C@H](C(=O)N1CCC[C@H]1C(=O)Nc1snnc1-c1ccccc1)C1CCCCC1
CellTox Green cytotoxicity fluorescence ([1]; 0.01 µM, 24 h): 0.986
CellTox Green cytotoxicity fluorescence ([1]; 0.01 µM, 48 h): 0.984
CellTox Green cytotoxicity fluorescence ([1]; 0.01 µM, 72 h): 0.983
CellTox Green cytotoxicity fluorescence ([1]; 0.1 µM, 24 h): 1.01
CellTox Green cytotoxicity fluorescence ([1]; 0.1 µM, 48 h): 1
CellTox Green cytotoxicity fluorescence ([1]; 0.1 µM, 72 h): 1.02
CellTox Green cytotoxicity fluorescence ([1]; 1 µM, 24 h): 1.01
CellTox Green cytotoxicity fluorescence ([1]; 1 µM, 48 h): 1.02
CellTox Green cytotoxicity fluorescence ([1]; 1 µM, 72 h): 0.959
CellTox Green cytotoxicity fluorescence ([2]; 0.01 µM, 24 h): 0.983
CellTox Green cytotoxicity fluorescence ([2]; 0.01 µM, 48 h): 0.949
CellTox Green cytotoxicity fluorescence ([2]; 0.01 µM, 72 h): 0.94
CellTox Green cytotoxicity fluorescence ([2]; 0.1 µM, 24 h): 1.01
CellTox Green cytotoxicity fluorescence ([2]; 0.1 µM, 48 h): 1.03
CellTox Green cytotoxicity fluorescence ([2]; 0.1 µM, 72 h): 1.07
CellTox Green cytotoxicity fluorescence ([2]; 1 µM, 24 h): 0.988
CellTox Green cytotoxicity fluorescence ([2]; 1 µM, 48 h): 1.04
CellTox Green cytotoxicity fluorescence ([2]; 1 µM, 72 h): 1.1
CellTox Green cytotoxicity fluorescence ([3]; 0.01 µM, 24 h): 1.01
CellTox Green cytotoxicity fluorescence ([3]; 0.01 µM, 48 h): 0.97
CellTox Green cytotoxicity fluorescence ([3]; 0.01 µM, 72 h): 0.974
CellTox Green cytotoxicity fluorescence ([3]; 0.1 µM, 24 h): 0.988
CellTox Green cytotoxicity fluorescence ([3]; 0.1 µM, 48 h): 0.993
CellTox Green cytotoxicity fluorescence ([3]; 0.1 µM, 72 h): 1
CellTox Green cytotoxicity fluorescence ([3]; 1 µM, 24 h): 1.01
CellTox Green cytotoxicity fluorescence ([3]; 1 µM, 48 h): 1.03
CellTox Green cytotoxicity fluorescence ([3]; 1 µM, 72 h): 1.04

CN1CCN(CCCNc2ncc(Cl)c(-c3cc4c(C(=O)NC5CC5)cccc4s3)n2)CC1
CellTox Green cytotoxicity fluorescence ([1]; 0.01 µM, 24 h): 0.99
CellTox Green cytotoxicity fluorescence ([1]; 0.01 µM, 48 h): 0.985
CellTox Green cytotoxicity fluorescence ([1]; 0.01 µM, 72 h): 0.953
CellTox Green cytotoxicity fluorescence ([1]; 0.1 µM, 24 h): 0.97
CellTox Green cytotoxicity fluorescence ([1]; 0.1 µM, 48 h): 0.978
CellTox Green cytotoxicity fluorescence ([1]; 0.1 µM, 72 h): 0.95
CellTox Green cytotoxicity fluorescence ([1]; 1 µM, 24 h): 0.956
CellTox Green cytotoxicity fluorescence ([1]; 1 µM, 48 h): 0.993
CellTox Green cytotoxicity fluorescence ([1]; 1 µM, 72 h): 1
CellTox Green cytotoxicity fluorescence ([2]; 0.01 µM, 24 h): 0.943
CellTox Green cytotoxicity fluorescence ([2]; 0.01 µM, 48 h): 0.931
CellTox Green cytotoxicity fluorescence ([2]; 0.01 µM, 72 h): 0.891
CellTox Green cytotoxicity fluorescence ([2]; 0.1 µM, 24 h): 0.958
CellTox Green cytotoxicity fluorescence ([2]; 0.1 µM, 48 h): 0.947
CellTox Green cytotoxicity fluorescence ([2]; 0.1 µM, 72 h): 0.949
CellTox Green cytotoxicity fluorescence ([2]; 1 µM, 24 h): 0.953
CellTox Green cytotoxicity fluorescence ([2]; 1 µM, 48 h): 1.03
CellTox Green cytotoxicity fluorescence ([2]; 1 µM, 72 h): 1.01
CellTox Green cytotoxicity fluorescence ([3]; 0.01 µM, 24 h): 0.979
CellTox Green cytotoxicity fluorescence ([3]; 0.01 µM, 48 h): 0.976
CellTox Green cytotoxicity fluorescence ([3]; 0.01 µM, 72 h): 0.987
CellTox Green cytotoxicity fluorescence ([3]; 0.1 µM, 24 h): 0.956
CellTox Green cytotoxicity fluorescence ([3]; 0.1 µM, 48 h): 0.966
CellTox Green cytotoxicity fluorescence ([3]; 0.1 µM, 72 h): 0.965
CellTox Green cytotoxicity fluorescence ([3]; 1 µM, 24 h): 0.903
CellTox Green cytotoxicity fluorescence ([3]; 1 µM, 48 h): 0.93
CellTox Green cytotoxicity fluorescence ([3]; 1 µM, 72 h): 0.926

Cc1cccc(CC(=O)N2CCc3c2ccc(-c2cn(C)c4ncnc(N)c24)c3F)n1
CellTox Green cytotoxicity fluorescence ([1]; 0.01 µM, 24 h): 0.981
CellTox Green cytotoxicity fluorescence ([1]; 0.01 µM, 48 h): 0.975
CellTox Green cytotoxicity fluorescence ([1]; 0.01 µM, 72 h): 0.966
CellTox Green cytotoxicity fluorescence ([1]; 0.1 µM, 24 h): 1
CellTox Green cytotoxicity fluorescence ([1]; 0.1 µM, 48 h): 0.997
CellTox Green cytotoxicity fluorescence ([1]; 0.1 µM, 72 h): 1
CellTox Green cytotoxicity fluorescence ([1]; 1 µM, 24 h): 1
CellTox Green cytotoxicity fluorescence ([1]; 1 µM, 48 h): 1.05
CellTox Green cytotoxicity fluorescence ([1]; 1 µM, 72 h): 0.907
CellTox Green cytotoxicity fluorescence ([2]; 0.01 µM, 24 h): 1.03
CellTox Green cytotoxicity fluorescence ([2]; 0.01 µM, 48 h): 1.02
CellTox Green cytotoxicity fluorescence ([2]; 0.01 µM, 72 h): 1.02
CellTox Green cytotoxicity fluorescence ([2]; 0.1 µM, 24 h): 1.01
CellTox Green cytotoxicity fluorescence ([2]; 0.1 µM, 48 h): 1.02
CellTox Green cytotoxicity fluorescence ([2]; 0.1 µM, 72 h): 1.04
CellTox Green cytotoxicity fluorescence ([2]; 1 µM, 24 h): 1.03
CellTox Green cytotoxicity fluorescence ([2]; 1 µM, 48 h): 1.03
CellTox Green cytotoxicity fluorescence ([2]; 1 µM, 72 h): 1.04
CellTox Green cytotoxicity fluorescence ([3]; 0.01 µM, 24 h): 1.04
CellTox Green cytotoxicity fluorescence ([3]; 0.01 µM, 48 h): 1.04
CellTox Green cytotoxicity fluorescence ([3]; 0.01 µM, 72 h): 1.06
CellTox Green cytotoxicity fluorescence ([3]; 0.1 µM, 24 h): 1.02
CellTox Green cytotoxicity fluorescence ([3]; 0.1 µM, 48 h): 1.01
CellTox Green cytotoxicity fluorescence ([3]; 0.1 µM, 72 h): 1.02
CellTox Green cytotoxicity fluorescence ([3]; 1 µM, 24 h): 1.03
CellTox Green cytotoxicity fluorescence ([3]; 1 µM, 48 h): 1.03
CellTox Green cytotoxicity fluorescence ([3]; 1 µM, 72 h): 1.04

C/C(=N\NC(=O)c1cccc(S(=O)(=O)N2CCOCC2)c1)c1cc(Cl)ccc1O
CellTox Green cytotoxicity fluorescence ([1]; 0.01 µM, 24 h): 0.984
CellTox Green cytotoxicity fluorescence ([1]; 0.01 µM, 48 h): 0.991
CellTox Green cytotoxicity fluorescence ([1]; 0.01 µM, 72 h): 1.04
CellTox Green cytotoxicity fluorescence ([1]; 0.1 µM, 24 h): 0.936
CellTox Green cytotoxicity fluorescence ([1]; 0.1 µM, 48 h): 0.956
CellTox Green cytotoxicity fluorescence ([1]; 0.1 µM, 72 h): 0.969
CellTox Green cytotoxicity fluorescence ([1]; 1 µM, 24 h): 0.942
CellTox Green cytotoxicity fluorescence ([1]; 1 µM, 48 h): 0.907
CellTox Green cytotoxicity fluorescence ([1]; 1 µM, 72 h): 0.774
CellTox Green cytotoxicity fluorescence ([2]; 0.01 µM, 24 h): 0.938
CellTox Green cytotoxicity fluorescence ([2]; 0.01 µM, 48 h): 0.949
CellTox Green cytotoxicity fluorescence ([2]; 0.01 µM, 72 h): 0.96
CellTox Green cytotoxicity fluorescence ([2]; 0.1 µM, 24 h): 0.974
CellTox Green cytotoxicity fluorescence ([2]; 0.1 µM, 48 h): 0.986
CellTox Green cytotoxicity fluorescence ([2]; 0.1 µM, 72 h): 0.968
CellTox Green cytotoxicity fluorescence ([2]; 1 µM, 24 h): 0.937
CellTox Green cytotoxicity fluorescence ([2]; 1 µM, 48 h): 1.02
CellTox Green cytotoxicity fluorescence ([2]; 1 µM, 72 h): 1.05
CellTox Green cytotoxicity fluorescence ([3]; 0.01 µM, 24 h): 0.971
CellTox Green cytotoxicity fluorescence ([3]; 0.01 µM, 48 h): 0.97
CellTox Green cytotoxicity fluorescence ([3]; 0.01 µM, 72 h): 0.966
CellTox Green cytotoxicity fluorescence ([3]; 0.1 µM, 24 h): 0.98
CellTox Green cytotoxicity fluorescence ([3]; 0.1 µM, 48 h): 0.978
CellTox Green cytotoxicity fluorescence ([3]; 0.1 µM, 72 h): 0.972
CellTox Green cytotoxicity fluorescence ([3]; 1 µM, 24 h): 0.953
CellTox Green cytotoxicity fluorescence ([3]; 1 µM, 48 h): 1.06
CellTox Green cytotoxicity fluorescence ([3]; 1 µM, 72 h): 1.17
